This note sets out measurements from PubChem BioAssay (NCATS).

Records with an inconclusive call do not appear. Calls of active or inactive are those of the source. Calls follow the shape of the dose curve; as a rule, active = well fitted inhibition curve with a large enough effect; inconclusive = small, poorly fitted or top-dose-only effect; inactive = flat fitted curve, though single readings scatter.

Common to all, as to assay: qHTS profiling for inhibitors of Plasmodium falciparum proliferation (AID 504749); also: nearly all actives have a fitted effect of over 60% in size
Settings in all cases: P. falciparum in erythrocytes, SYBR Green DNA, 72 h; series mostly up to 28.7 µM
Background: In qHTS, concentration-response curves come from the screen itself.

Test [1] relates to DIV14. The procedure, abridged:
(§1)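 Each compound contacts P. falciparum-infected red blood cells for 72 h at 37 C; lysis buffer (Tris, EDTA, saponin, Triton X, SYBR Green I) is added and fluorescence measured next morning; values normalized to controls.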

The test system of test [2] is DIV17. The essentials: as §1
In test [3] the test system is DIV30. The essentials:
as §1

Test [4] concerns Dd2. The procedure, abridged:
as §1

For test [5], the system named is ECU. The procedure, abridged: as §1
Test [6] concerns FAB9. The essentials: as §1
Test [7] has as its system GB4. The essentials:
as §1

Test [8] deals with HB3. The procedure, abridged: as §1
In test [9] the test system is ICS. The procedure, abridged:
as §1

The test system of test [10] is JCK. The procedure, abridged:
as §1
Potency is read from the fitted curve at half-maximal effect.

For the molecule `CC1(C)CCC(NC(=O)[C@@H](N)CCC(=O)O)CC1`, the Potency entry in [1], in test [2], in test [3], in test [4], in test [5] and in test [6] was “inactive” each time. For the same molecule, the Potency result in [7], in [8], in test [9] and in test [10] was “inactive” in each case.
As to `C[C@]12CC[C@@H]3c4ccc(O)cc4CC[C@H]3[C@@H]1CC[C@@H]2O`, the Potency entry in test [1], in test [2], in [3], in test [4], in [5] and in test [6] was “inactive” each time. Also, the Potency entry in test [7], in test [8], in test [9] and in test [10] was “inactive” in each case.
`CC(=O)Oc1ccc(C(=C2CCCCC2)c2ccc(OC(C)=O)cc2)cc1`: the Potency result in test [1], in test [2], in test [3], in test [4], in [5] and in test [6] was “inactive” throughout. Besides, the Potency entry in test [7], in [8], in test [9] and in test [10] was “inactive” each time.
In the case of `O=C(O)c1cc2cc(Cc3cccnc3)ccc2o1`, the Potency result in test [1], in [2], in [3], in test [4], in test [5] and in test [6] was “inactive” each time. Besides, the Potency result in test [7], in test [8], in test [9] and in [10] was “inactive” in each case.
Regarding `O=C(OCCOCCO)c1ccccc1Nc1cccc(C(F)(F)F)c1`, the Potency entry in test [1], in test [2], in [3], in [4], in test [5] and in [6] was “inactive” throughout. Besides, the Potency entry in [7], in test [8], in [9] and in test [10] was “inactive” in each case.
Consider `NCCc1ccn[nH]1`, for which the Potency entry in [1], in [2], in [3], in test [4], in test [5] and in test [6] was “inactive” throughout. Moreover, the Potency result in test [7], in [8], in test [9] and in test [10] was “inactive” in each case.
Regarding `N[C@@H](Cc1cnc[nH]1)C(=O)O`, the Potency result in test [1], in [2], in [3], in test [4], in test [5] and in test [6] was “inactive” throughout. The Potency entry in test [7], in [8], in test [9] and in test [10] was “inactive” in each case.
Regarding `COc1cc(OC)cc(OC)c1`, the Potency result in [1], in test [2], in [3], in test [4], in [5] and in test [6] was “inactive” each time. The Potency result in [7], in test [8], in test [9] and in [10] was “inactive” in each case.
For the molecule `C[N+]1(CCCCC[N+]2(C)CCCC2)CCCC1`, the Potency entry in test [1], in test [2], in test [3], in [4], in test [5] and in test [6] was “inactive” throughout. For the same molecule, the Potency entry in test [7], in test [8], in test [9] and in test [10] was “inactive” in each case.
As for `C1CCc2nnnn2CC1`, the Potency result in test [1], in [2], in test [3], in test [4], in [5] and in test [6] was “inactive” in each case. The Potency result in [7], in [8], in test [9] and in test [10] was “inactive” in each case.
For the molecule `CCOC(=O)COc1ccc2c(C)c(CCN(CC)CC)c(=O)oc2c1Cl`, the Potency entry in [1], in [2], in test [3], in test [4], in [6] and in test [7] was “inactive” throughout. Further, the Potency entry in test [8], in [9] and in test [10] was “inactive” throughout.
As to `CCCCCCCCCCCCCCCCCC(=O)OCC(O)CO` (stereo unspecified), the Potency entry in [1], in [2], in [4], in [5], in test [6] and in [7] was “inactive” in each case. Also, the Potency result in [8] and in test [9] was “inactive” in each case.
Take `C[C@H](O)C(=O)Nc1c(I)c(C(=O)NC(CO)CO)c(I)c(C(=O)NC(CO)CO)c1I`: the Potency result in test [1], in [2], in [3], in test [4], in test [5] and in [6] was “inactive” each time. In addition, the Potency result in [7], in [8], in [9] and in test [10] was “inactive” in each case.
Consider `CCN(CC)C(=O)/C(C#N)=C/c1cc(O)c(O)c([N+](=O)[O-])c1`, for which the Potency entry in [1], in test [2], in test [3], in test [5], in test [6] and in [7] was “inactive” in each case. Besides, the Potency entry in test [8] and in test [10] was “inactive” throughout. For the same molecule, in [4], the Potency was 0.447 µM (active).
Take `CCCCOc1ccc(C(=O)CCN2CCCCC2)cc1`: the Potency entry in test [1], in [2], in test [3], in [4], in test [5] and in [6] was “inactive” throughout. For the same molecule, the Potency entry in [7], in test [8], in [9] and in test [10] was “inactive” each time.
Regarding `CCCCC(CC)CN=C(N)NC(N)=NCCCCCCN=C(N)NC(N)=NCC(CC)CCCC` (stereo unspecified), the Potency in [1] is 1.35 µM (active); in test [2], 1.2 µM (active); in [3] it was 1.2 µM (active); in [4] it was 2 µM (active); in test [5], 1.12 µM (active); in test [6], 1.78 µM (active). The Potency in test [7] is 1.51 µM (active); in test [8], 2.24 µM (active); in [9], 0.316 µM (active); in test [10], 3.98 µM (active).
Take `c1ccc(-c2ccc(C(c3ccccc3)n3ccnc3)cc2)cc1` (stereo unspecified): the Potency in [1] was 9.53 µM (active); in test [2], 10.7 µM (active); in [3], 12 µM (active); in [4], 7.94 µM (active); in test [5], 3.55 µM (active); in [7], 8.49 µM (active). The figures for the Potency in test [8] and in test [9] were 10 µM (active) and 2.24 µM (active), respectively.
Turning to `Clc1ccc2c(c1)CCc1cccnc1C2=C1CCNCC1`, the Potency in test [1] was 7.57 µM (active); in test [2], 9.53 µM (active); in test [3], 16.9 µM (active); in [4] it was 4.47 µM (active); in test [9] it was 11.2 µM (active). In addition, the Potency entry in [6], in test [8] and in [10] was “inactive” each time.
On to `CCN1CCN(c2cc3c(cc2F)c(=O)c(C(=O)O)cn3C2CC2)CC1`, for which the Potency entry in test [1], in test [2], in [3], in [4], in [5] and in [7] was “inactive” in each case. Moreover, the Potency result in test [8] and in [10] was “inactive” throughout.
As for `COc1cc(NS(C)(=O)=O)ccc1Nc1c2ccccc2nc2ccccc12`, the Potency in test [1] was 1.9 µM (active); in [2] it was 1.51 µM (active); in test [3], 4.26 µM (active); in [5], 3.16 µM (active); in test [6] it was 3.98 µM (active); in test [8], 5.01 µM (active). In addition, the Potency in [9] is 1.58 µM (active); in test [10], 3.55 µM (active).
On to `COCc1c(C(C)C)nc(C(C)C)c(/C=C/[C@@H](O)C[C@@H](O)CC(=O)O)c1-c1ccc(F)cc1`, for which the Potency result in test [1], in [2], in test [3], in test [4], in test [5] and in test [6] was “inactive” each time. For the same molecule, the Potency result in test [7], in test [8], in [9] and in [10] was “inactive” in each case.
On to `Cc1c(C)n(CCN(C)C)c2ccc(C(=O)OCCN(C)C)cc12`, for which the Potency result in test [1], in [2], in test [3], in test [4], in [5] and in test [6] was “inactive” throughout. In addition, the Potency entry in test [8] and in [10] was “inactive” throughout.
